Out of some 360,000 compounds screened, about 3,600 (1%) were called active.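 The calls were made as follows: active = compounds whose plate-normalised and pattern-corrected inhibition of the luciferase reporter signal at the single screening dose is 50% or more; inactive = the rest.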 What follows is part of a selection rich in actives, with near analogues and random picks from the rest.
Assay: inhibitors of TROY-driven NF-kB signaling, primary screen, Q293 LMP1-TROYcd cells, NF-kB luciferase, uHTS (AID 1347056)
Conditions: Q293 LMP1-TROYcd NF-kB luciferase reporter, 4 h; at 10 µM; stronger effect = higher value

Row | SMILES | inhibition
1 | O=C(Nc1cc(-c2nn(CC(=O)N3CCCCC3)c(=O)c3ccccc23)ccc1N1CCOCC1)c1ccc(Cl)cc1 | -10.6% (inactive)
2 | Cc1ccc(C2=NN(C(=O)COc3ncnc4ccccc34)C(c3ccco3)C2)cc1 (stereo unspecified) | 3.07% (inactive)
3 | COc1cccc(/C=C(/CC(=O)Nc2ccc(N3CCOCC3)cc2)c2nc3ccccc3s2)c1 | 54.8% (active)
4 | Cc1ccsc1C(=O)OCC(=O)NCCc1ccccc1 | -56.3% (inactive)
5 | O=C(CN1C(=O)/C(=C\c2ccccc2F)SC1=S)Nc1nc2ccccc2s1 | 68.3% (active)
6 | COc1ccccc1OCCNc1cc(N2CCOCC2)ccc1[N+](=O)[O-] | -25% (inactive)
7 | Cc1cccc(NC(=O)Cn2cc(C(=O)c3ccco3)c3ccccc32)c1 | 8.41% (inactive)
8 | COCCN1C(=O)c2oc3c(C)cc(C)cc3c(=O)c2C1c1cccc(O)c1 (stereo unspecified) | 1.51% (inactive)
9 | O=c1c(/C=N/O)coc2ccc(Cl)cc12 | 12.5% (inactive)
10 | CN(C)/C=C/C(=O)c1cnc2sccn2c1=O | 11.6% (inactive)
11 | Cc1cccc(NC(=O)c2nc(S(=O)(=O)Cc3ccccc3)ncc2Cl)c1 | 77.9% (active)
12 | O=C(Nc1ccccc1)Nc1nnc(COc2ccccc2F)s1 | 53.5% (active)
13 | Cc1ccc(CNC(=O)C2(C(F)(F)F)C/C(=C\Cc3ccccc3)CCCO2)o1 (stereo unspecified) | 6.34% (inactive)
14 | CC(=O)Nc1nc2c(s1)C(=O)NCC(C)(C)C2 | 16.5% (inactive)
15 | Cc1ccc(C(=O)Nc2ccc3c(c2)OCCO3)cc1S(=O)(=O)N1CCOCC1 | -52% (inactive)
16 | O=C(NC1CC1)c1cccc(Br)c1 | 79.2% (active)
17 | N#CC(Cc1cc2ccccc2n1S(=O)(=O)c1ccccc1)OCc1ccccc1 (stereo unspecified) | -2.35% (inactive)
18 | CC(Sc1nncn1C)C(=O)Nc1cc(C(F)(F)F)ccc1N1CCOCC1 (stereo unspecified) | -8.48% (inactive)
19 | COc1ccc(/C(O)=C2/C(=O)C(=O)N(c3nc(C)c(C)s3)C2c2ccco2)cc1 (stereo unspecified) | -21.4% (inactive)
20 | N#Cc1cccc(NC(=O)COC(=O)c2ccccc2C(=O)c2ccc(Cl)c([N+](=O)[O-])c2)c1 | 66.1% (active)
21 | CCCn1c(C)cc(C(=O)COC(=O)c2c(C)nn(-c3ccccc3)c2C)c1C | -3.58% (inactive)
22 | CCOC(=O)c1c(C)oc2cc(Br)c(OCC(N)=O)cc12 | 8.9% (inactive)
23 | Cc1ccc(C2=NN(C(=O)CSc3nc(N)cc(N)n3)C(c3ccco3)C2)cc1 (stereo unspecified) | -20.4% (inactive)

Row | SMILES | inhibition
24 | O=C(Nc1ccc(Cl)c(C(F)(F)F)c1)C1Cc2c(-c3ccccc3Oc3ccccc3)ccnc2O1 (stereo unspecified) | 16.3% (inactive)
25 | Cc1cc(Br)cn2c(Cc3ccccc3C(F)(F)F)c(C3CCCCC3)nc12 | 15.5% (inactive)
26 | Cc1ccc(S(=O)(=O)N(CC(=O)Nc2cccc([N+](=O)[O-])c2)Cc2ccc(Cl)cc2)cc1 | 44.3% (inactive)
27 | Cc1cc(CNC(=O)C2CCC(=O)N(CCc3ccc(Cl)cc3)C2)no1 (stereo unspecified) | -13% (inactive)
28 | O=C(Nc1cc(S(=O)(=O)N2CCOCC2)ccc1OCC(F)(F)F)c1ccc(N2CCCC2=O)cc1 | 1.27% (inactive)
29 | O=C(NC1CC1)c1ccc(-c2ccccc2)cc1 | -40.9% (inactive)
30 | COc1cccc(NC(=O)c2ccc3c(SCC(=O)O)c4c(nc3c2)CCCC4)c1 | -30.4% (inactive)
31 | O=C(COC(=O)C1CC2CCCC(C1)C2=O)NC(=O)c1ccccc1 (stereo unspecified) | 4.06% (inactive)
32 | COC(=O)c1cc(OC)c(OC)cc1NC(=O)CSc1ccc(C)cc1 | 21.1% (inactive)
33 | COc1ccc(NC(=O)CCCN2C(=O)C(c3ccccc3)Oc3cccnc32)cc1 (stereo unspecified) | -2.33% (inactive)
34 | CCOc1cccc(/C=C/c2ccc3ccccc3n2)c1OC(C)=O | 33.9% (inactive)
35 | O=C(Nc1ccc2ccccc2c1)Nc1ccc2snnc2c1 | 69.7% (active)
36 | COc1ccc(-c2cc(C(=O)N(C)Cc3ccc(OC)c(OC)c3OC)c3ccccc3n2)cc1OC | 19.6% (inactive)
37 | Cc1ccc(SC(CC(=O)c2ccc(C(C)(C)C)cc2)C(=O)O)cc1 (stereo unspecified) | 14.6% (inactive)
38 | COc1ccc(CN(C)C(=S)Nc2ccc(Cl)cc2Cl)cc1 | -7.98% (inactive)
39 | COC(=O)c1c(C)[nH]c(C(=O)/C=C/c2ccc(Cl)cc2)c1C | -12.1% (inactive)
40 | COc1ccc(Br)cc1CN1CCN(C(=O)c2cccc(OC)c2OC)CC1 | -1.16% (inactive)
41 | Cc1cccc(CN2CCC(CNC(=O)Nc3ccc(F)c(Cl)c3)CC2)c1 | 12.4% (inactive)
42 | COc1cc2cc(C(=O)N/N=C/c3cccc(OC)c3OC)[nH]c2cc1OC | 69.2% (active)
43 | O=C(Nc1ccc2c(c1)OCO2)C1CC1(Cl)Cl (stereo unspecified) | -31.7% (inactive)
44 | COc1ccccc1C(=O)NC(=S)Nc1ccccc1N1CCCCC1 | 50.5% (active)
45 | CC(=O)c1c(C)[nH]c(C(=O)OCC(=O)Nc2sc3c(c2C#N)CCCC3)c1C | 52.3% (active)
46 | O=C(O)c1cccnc1Sc1ncnc2sc3c(c12)CCC3 | 10.5% (inactive)

Row | SMILES | inhibition
47 | COc1ccccc1CNC(=O)CN1CCC(n2cnc3cc(F)ccc32)CC1 | 2.42% (inactive)
48 | CCOc1ccc(NS(=O)(=O)c2ccc(Cl)c(C(=O)N(C)Cc3cccnc3)c2)cc1 | -2.69% (inactive)
49 | O=C(N/N=C/c1ccsc1)c1cc(O)cc(O)c1 | -3.65% (inactive)
50 | CCSc1nsc(NC(=O)Nc2cccc(C(C)=O)c2)n1 | 67.1% (active)
51 | O=C(O)c1cc(S(=O)(=O)N2CCCCCC2)c(Cl)cc1Cl | 0.33% (inactive)
52 | NC1=CC(=O)C(=O)c2cccnc21 | -15.9% (inactive)
53 | O=c1oc2ccccc2cc1-c1cn(-c2ccccc2)c(=S)[nH]1 | 90.1% (active)
54 | COc1ccc(C2=NO[C@@H]3C(=O)N(Cc4ccccc4)C(=O)[C@H]23)cc1OC | -14.4% (inactive)
55 | Cc1cccc(-n2c(SCC(N)=O)nc3c(c2=O)C2(CCCCC2)Cc2ccccc2-3)c1 | 51% (active)
56 | Oc1cccc2ccc(/C=C/c3ccc(Br)s3)nc12 | 45.8% (inactive)
57 | Clc1ccc(Cn2ncc3c(NCc4cccnc4)ncnc32)cc1 | 58.7% (active)
58 | Cc1cccc(-n2c(=O)c3c(C)c(C)sc3n(CC(N)=O)c2=O)c1 | 2.94% (inactive)
59 | c1ccc2c(C[n+]3csc4ccccc43)cccc2c1 | 13.4% (inactive)
60 | Cc1csc(NC(=O)NC2(C(F)(F)F)Oc3ccccc3O2)n1 | -1.84% (inactive)
61 | C/C(CC(=O)NC(C)(C)C)=N\NC(=O)c1ccco1 | -29.8% (inactive)
62 | COc1cc(SC)ccc1C(=O)Nc1nc(C)cs1 | 85.8% (active)
63 | O=C(COC(=O)c1ccncc1)c1ccccc1 | -18.8% (inactive)
64 | Cc1ccccc1N1CCN(Cc2nc(Cc3ccccc3F)no2)CC1 | -8.4% (inactive)
65 | O=C(NCc1ccc(F)cc1)c1cc(C2CCCCN2C(=O)c2cccs2)on1 (stereo unspecified) | -13.9% (inactive)
66 | COC(=O)Cc1[nH]n(-c2nc3ccccc3s2)c(=O)c1C(C)=Nc1ccc(OC)cc1 | 54.6% (active)
67 | O=C1Cc2ccccc2Sc2ccc(Cl)cc21 | -41.4% (inactive)
68 | O=C(COC(=O)c1cccnc1Cl)NC(=O)NC1CCCCC1 | -1.94% (inactive)
69 | CCOc1ccc(C(=O)Nc2cc(Cl)ccc2-n2cncn2)cc1OC | -3.58% (inactive)

Row | SMILES | inhibition
70 | O=S1(=O)CC(NCc2ccccc2)C(Nc2ccc(Cl)cc2)C1 (stereo unspecified) | 57% (active)
71 | COc1ccc(C2C(C#N)=C(N)Oc3cc(N)ccc32)cc1OC (stereo unspecified) | -32.5% (inactive)
72 | CC1CCCN(C(=O)Cn2c(=O)oc3ccccc32)C1 (stereo unspecified) | -6.27% (inactive)
73 | COc1cc(/C=C/C(=O)O)cc(S(=O)(=O)Nc2ccccc2C(=O)NCCc2ccccc2)c1OC | -15.9% (inactive)
74 | OC[C@@H]1CN(Cc2ccncc2)C[C@H](n2cnc3c(N4CCN(c5ccccc5)CC4)ncnc32)O1 | 37.7% (inactive)
75 | CCOc1c2ccc(C(=O)NC3CCCc4ccccc43)cc2nn1CC (stereo unspecified) | 2.7% (inactive)
76 | COC(=O)CNS(=O)(=O)c1ccc(Cc2ccc(S(=O)(=O)NCC(=O)OC)cc2)cc1 | 13.7% (inactive)
77 | COc1ccc(C(=O)NC(C)CCc2ccccc2)c(OC)c1 (stereo unspecified) | -16.4% (inactive)
78 | O=C(Cn1cnc2ccccc2c1=O)NCC1COc2ccccc2O1 (stereo unspecified) | -4.41% (inactive)
79 | O=C(CN1C(=O)/C(=C/c2ccccc2F)Sc2ccccc21)NCc1cccnc1 | 44.7% (inactive)
80 | O=C(Nc1ccc(-n2ccnc2P(=O)(O)c2ccccc2)cc1)c1ccccc1Br | -20.5% (inactive)
81 | CCN(CC)CCNC(=O)c1sc2ncn(CC(=O)Nc3ccc(C)c(Cl)c3)c(=O)c2c1C | 6.8% (inactive)
82 | COc1cccc(OCC(=O)NCCS(=O)(=O)N2CCN(c3ccccc3)CC2)c1 | 17.7% (inactive)
83 | COc1ccc(CNC(=O)C2CCN(S(=O)(=O)N3CCOCC3)CC2)cc1 | 7% (inactive)
84 | O=C(NCCC1CCCCN1S(=O)(=O)c1cccs1)C(=O)Nc1ccc(F)cc1F (stereo unspecified) | 1.77% (inactive)
85 | Cc1ccccc1OCCC(=O)OCC(=O)NCCc1ccc(S(N)(=O)=O)cc1 | 0.01% (inactive)
86 | CCn1c(CC(=O)Nc2ccccc2C)nnc1SCC(=O)NC1=NCCS1 | 11% (inactive)
87 | O=C(Oc1ccc(-c2nc(-c3ccccn3)no2)cc1)c1ccccc1 | 60% (active)
88 | O=C(NCCCN1CCN(Cc2ccccc2)CC1)C1CCN(S(=O)(=O)N2CCCC2)CC1 | -13% (inactive)
89 | CC(C)CN(C(=O)CN1CCN(S(=O)(=O)c2ccccc2)CC1)c1c(N)n(CC(C)C)c(=O)[nH]c1=O | 3.32% (inactive)
90 | CN1CCN(S(=O)(=O)c2cccc(C(=O)Nc3cccc(S(N)(=O)=O)c3)c2)CC1 | 14.3% (inactive)
91 | CCOC(=O)c1c(C)oc2cc(Sc3ccccc3)c(O)c(O)c12 | -45.5% (inactive)
